Screening results: PubChem, The Scripps Research Institute Molecular Screening Center
TEAD-YAP inh = TEAD-YAP interaction inhibition. HEK-TIYL cells, TEAD-Gal4/YAP UAS-luciferase luminescence. inhibition, % at 9.12 µM. actives 1.4% (n = 640,000). AID 1259422; in the data active = inhibition above about 32%;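 also: 0% = median of test compound wells and 100% = reference inhibitor wells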
GPR151 ag = human GPR151 activation; PathHunter beta-arrestin GPR151 cells, luminescence; activation, % at 11.2 µM; actives 1% (n = 650,000); in the data active = activation above about 4.9%;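 also: 0% = median of compound wells and 100% = cells with positive control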
FBW7 act = activators of human E3 ligase FBW7; AlphaScreen FBW7–phospho-cyclin E peptide binding, activator screen; normalized activity (activation), % at 26.1 µM; Q969H0; actives 0.13% (n = 650,000); in the data active = normalized activity above about 1.9%;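 also: purified mutant Fbw7 with reduced substrate affinity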
Target sequence (Q969H0 whole entry, looked up): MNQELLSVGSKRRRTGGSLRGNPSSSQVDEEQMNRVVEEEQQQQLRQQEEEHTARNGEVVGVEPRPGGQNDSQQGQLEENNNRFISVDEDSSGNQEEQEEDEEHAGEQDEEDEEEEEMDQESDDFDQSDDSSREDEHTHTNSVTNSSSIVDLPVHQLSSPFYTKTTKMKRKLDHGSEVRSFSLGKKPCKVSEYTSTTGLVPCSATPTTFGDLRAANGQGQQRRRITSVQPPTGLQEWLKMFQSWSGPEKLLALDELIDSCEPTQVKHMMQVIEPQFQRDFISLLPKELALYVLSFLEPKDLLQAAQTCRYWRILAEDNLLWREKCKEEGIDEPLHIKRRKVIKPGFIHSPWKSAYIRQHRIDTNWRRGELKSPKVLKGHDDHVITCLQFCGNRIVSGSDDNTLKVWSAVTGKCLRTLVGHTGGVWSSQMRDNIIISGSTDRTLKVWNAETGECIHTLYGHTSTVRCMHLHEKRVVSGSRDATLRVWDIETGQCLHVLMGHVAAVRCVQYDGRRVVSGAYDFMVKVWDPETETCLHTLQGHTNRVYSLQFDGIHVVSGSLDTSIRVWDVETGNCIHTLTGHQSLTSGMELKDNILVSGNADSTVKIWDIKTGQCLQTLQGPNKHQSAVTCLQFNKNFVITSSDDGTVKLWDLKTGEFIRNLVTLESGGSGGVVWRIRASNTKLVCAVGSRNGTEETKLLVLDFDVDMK
MITF primary = blocks human microphthalmia-associated transcription factor; O75030; AlphaScreen MITF homodimerization, bead proximity signal; inhibition, % at 2.6 µM; actives 0.91% (n = 650,000); AID 1259374; in the data active = inhibition above about 50%;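 also: 0% = vehicle wells with protein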
Starred values were filed as active, the others as inactive. An excerpt weighted towards active compounds, which were near 3.5% of everything screened.

How did NC(=O)c1ccccc1N=Cc1cccc(Cl)c1Cl do in these assays?
TEAD-YAP inh: 54.3*; GPR151 ag: -0.8; FBW7 act: 0.9; MITF primary: 4.2

What do the screens show for `O=C(N/N=C/c1ccc(O)c2ncccc12)c1ccco1`?
TEAD-YAP inh: -33.2; GPR151 ag: 1.1; FBW7 act: -0.3; MITF primary: 104.0*

How did CC(C)NC(=O)c1cc(-c2ccc(O)cc2)on1 do in these assays?
TEAD-YAP inh: 42.9*; GPR151 ag: -2.2; FBW7 act: 0.6; MITF primary: 1.7

Results for COc1cccc2sc(N3CCN(c4nc5ccccc5s4)CC3)nc12 ?
TEAD-YAP inh: -3.5; GPR151 ag: 1.6; FBW7 act: 0.0; MITF primary: 6.2

How did CCN(CC)c1ccc(C2CC(c3ccc(C)cc3)=NN2C(=O)CCC(=O)O)cc1 (stereo unspecified) do in these assays?
TEAD-YAP inh: 46.3*; GPR151 ag: 1.0; FBW7 act: 0.1; MITF primary: -14.2

Results for Cn1c(=O)cc(N2CCN(c3ccc(F)cc3)CC2)[nH]c1=O ?
TEAD-YAP inh: 1.2; GPR151 ag: 4.7; FBW7 act: 0.0; MITF primary: -13.8

What do the screens show for `O=C1OC(OC(=O)c2ccccc2)C(Nc2cccc(O)c2)=C1Cl` (stereo unspecified)?
TEAD-YAP inh: 1.7; GPR151 ag: -1.0; FBW7 act: 2.4*; MITF primary: 11.2

Results for COc1cc(OC)cc(C(=O)N/N=C(\C)CC(=O)Nc2ccc(Br)cc2)c1 ?
TEAD-YAP inh: 54.3*; GPR151 ag: 0.8; FBW7 act: 0.0; MITF primary: 12.6

What do the screens show for `Cc1cccc(C)c1NC(=O)c1ccc(N2C(=O)c3ccccc3C2=O)cc1`?
TEAD-YAP inh: -2.1; GPR151 ag: -1.5; FBW7 act: -0.1; MITF primary: 6.6

Results for CC1Cc2ccccc2N1C(=O)CSc1nnc(Cc2ccccc2)n1C (stereo unspecified) ?
TEAD-YAP inh: 48.6*; GPR151 ag: -1.1; FBW7 act: 0.1; MITF primary: 18.5

Results for CC(=O)NC(c1ccc(C(C)C)cc1)c1cc(Cl)c2cccnc2c1O (stereo unspecified) ?
TEAD-YAP inh: 38.4*; GPR151 ag: -1.7; FBW7 act: 0.0; MITF primary: 11.1

Results for Cc1ccc2oc(-c3ccc(Cl)c(NC(=O)Cc4ccccc4)c3)nc2c1 ?
TEAD-YAP inh: 3.8; GPR151 ag: -1.5; FBW7 act: 0.3; MITF primary: 5.1

What do the screens show for `Cc1ccc(OCC(=O)Nc2ccc(Cl)cn2)c(Br)c1`?
TEAD-YAP inh: 40.1*; GPR151 ag: -1.9; FBW7 act: 0.0; MITF primary: -6.2

What do the screens show for `COc1cc(CNc2ccc(N(C)C)cc2)ccc1OCC(=O)NC(C)(C)C`?
TEAD-YAP inh: 36.8*; GPR151 ag: 0.8; FBW7 act: -0.2; MITF primary: 15.1

Results for O=C1c2ccc(F)cc2C(=O)N1N1CCOCC1 ?
TEAD-YAP inh: 11.6; GPR151 ag: 1.0; FBW7 act: -0.1; MITF primary: -9.3

Results for Oc1cccc(/C=N/NC(=S)NCCN2CCOCC2)c1O ?
TEAD-YAP inh: -17.5; GPR151 ag: -0.3; FBW7 act: -1.3; MITF primary: 106.2*

Results for CCOC(=O)C1=C(C)NC2=C(C(=O)C(C(=O)OCC)C(c3cccc(OC)c3)C2)C1c1ccc([N+](=O)[O-])cc1 (stereo unspecified) ?
TEAD-YAP inh: 10.7; GPR151 ag: 1.2; FBW7 act: -0.2; MITF primary: -6.7

What do the screens show for `CC(=O)C1=C(c2ccc([N+](=O)[O-])cc2)N(C(C)=O)n2cnnc2S1`?
TEAD-YAP inh: 32.1*; GPR151 ag: 0.8; FBW7 act: -0.1; MITF primary: -6.3

Results for O=C(/C=C/Nc1cccc(Cl)c1Cl)c1ccco1 ?
TEAD-YAP inh: 53.3*; GPR151 ag: -2.4; FBW7 act: 0.3; MITF primary: -2.8

How did CC(=O)NC(C(=O)OCC(=O)N(c1ccccc1)c1ccccc1)C(C)C (stereo unspecified) do in these assays?
TEAD-YAP inh: -6.9; GPR151 ag: -0.3; FBW7 act: 0.0; MITF primary: 8.0

Results for Nc1cc(Br)c2c(c1)OCCO2 ?
TEAD-YAP inh: 65.9*; GPR151 ag: -0.9; FBW7 act: -0.1; MITF primary: 17.9

What do the screens show for `Cc1cc(NC(=O)CN2CCOCC2)c2ccccc2n1`?
TEAD-YAP inh: -3.4; GPR151 ag: 1.3; FBW7 act: 0.0; MITF primary: -4.9

Results for O=C(Nc1cccnc1)c1c[nH]c2ccccc2c1=O ?
TEAD-YAP inh: -47.5; GPR151 ag: -5.2; FBW7 act: 0.5; MITF primary: 19.4

Results for COc1cc(C2NC(=O)c3ccccc3N2)c(Cl)cc1OCC(=O)O (stereo unspecified) ?
TEAD-YAP inh: -68.9; GPR151 ag: 0.2; FBW7 act: -0.2; MITF primary: -0.5

How did C/C(=C/c1ccccc1)C(=O)N1CCN(c2ccc([N+](=O)[O-])cc2)CC1 do in these assays?
TEAD-YAP inh: -10.9; GPR151 ag: 2.6; FBW7 act: -0.5; MITF primary: 1.0

What do the screens show for `O=C(Oc1ccc2c(=O)c(Oc3ccccc3Br)coc2c1)c1cccc(Br)c1`?
TEAD-YAP inh: -3.2; GPR151 ag: -0.8; FBW7 act: 0.1; MITF primary: -3.8

What do the screens show for `CS(=O)(=O)N(CC(=O)Nc1ccc(F)c(Cl)c1)c1ccccc1F`?
TEAD-YAP inh: 10.7; GPR151 ag: 0.1; FBW7 act: 0.1; MITF primary: -0.3

Results for CCNc1nc(Nc2cc(OC)c(OC)c(OC)c2)c2ncn(Cc3ccc(C(F)(F)F)cc3)c2n1 ?
TEAD-YAP inh: 52.2*; GPR151 ag: 1.4; FBW7 act: -0.1; MITF primary: 5.2

How did CC(=O)N1CCOCCN(C(C)=O)CCOCC1 do in these assays?
TEAD-YAP inh: -7.8; GPR151 ag: 0.1; FBW7 act: -0.1; MITF primary: -5.2

What do the screens show for `COc1cc(-c2nc3sc4c(c3c(=O)[nH]2)CCCC4)ccc1OC(=O)c1ccc(Cl)cc1`?
TEAD-YAP inh: -1.8; GPR151 ag: 0.6; FBW7 act: -0.3; MITF primary: -14.5

What do the screens show for `Brc1ccc(CSc2nn3cnnc3s2)cc1`?
TEAD-YAP inh: 52.7*; GPR151 ag: 0.4; FBW7 act: 0.0; MITF primary: -9.7

Results for COc1cccc(C(=O)NNc2nc3c(C)cccc3s2)c1 ?
TEAD-YAP inh: -4.7; GPR151 ag: -2.0; FBW7 act: -0.2; MITF primary: -11.0

How did COc1cccc(O)c1O do in these assays?
TEAD-YAP inh: 43.3*; GPR151 ag: -1.7; FBW7 act: -0.3; MITF primary: 89.5*

What do the screens show for `O=C(CSc1nnnn1C1CCCCC1)c1ccccc1`?
TEAD-YAP inh: -1.2; GPR151 ag: 0.0; FBW7 act: 0.1; MITF primary: 5.5

Results for CCc1ccc(OCCN2CCNCC2)cc1 ?
TEAD-YAP inh: -3.5; GPR151 ag: -1.0; FBW7 act: -0.3; MITF primary: 9.3
